According to ChEMBL document CHEMBL3988442, “University of Dundee, Small-Polar-MMV Screening Library” (2021):
The whole screen tested about 69,000 compounds, of which about 420 (0.61%) showed an effect of 50% or more. What follows is part of a selection rich in strong results, with near analogues and random picks from the rest.

target: T1, Histidine--tRNA ligase (Leishmania infantum) (UniProt A4I591); experiment: Leishmania infantum Histidine tRNA synthetase (LdHisRS); assay type: functional; parameters: scale not given: in the data most compounds retested in dose-response had high values; details: 30 µM
T1 sequence (whole entry): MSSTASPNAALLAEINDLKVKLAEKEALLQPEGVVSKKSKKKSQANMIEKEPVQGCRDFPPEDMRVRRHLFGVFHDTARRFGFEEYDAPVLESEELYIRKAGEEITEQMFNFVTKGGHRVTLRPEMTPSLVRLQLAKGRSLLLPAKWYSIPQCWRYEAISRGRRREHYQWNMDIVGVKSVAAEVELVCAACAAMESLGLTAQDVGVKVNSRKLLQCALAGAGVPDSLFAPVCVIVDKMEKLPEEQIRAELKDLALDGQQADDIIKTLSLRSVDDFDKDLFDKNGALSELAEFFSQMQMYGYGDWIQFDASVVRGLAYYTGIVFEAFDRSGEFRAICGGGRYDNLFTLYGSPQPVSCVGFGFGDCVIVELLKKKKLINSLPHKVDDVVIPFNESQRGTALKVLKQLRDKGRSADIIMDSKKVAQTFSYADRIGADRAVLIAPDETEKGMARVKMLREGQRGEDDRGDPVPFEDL

| Compound | Percent Effect [%] |
| --- | --- |
| COCCOc1ccc(F)cc1NCc1nc2ccccc2n1C | 13.2 |
| O=C(NCC1CCCO1)c1nc2c(s1)CCCN2CC1CC1 (centres undefined) | 29.2 |
| COCCn1cc(NC(=O)C(C)CCc2ccccc2F)ccc1=O (centres undefined) | 102 |
| COc1ccc(-c2nc(CN3CCc4c(ncn4C)C3)cs2)cc1 | 57.5 |
| CCC[C@@H]1CN(C(=O)c2ccccc2-c2ccccc2)C[C@H]1N(C)C | 8.57 |
| O=C(c1cnccn1)N1CCN2C[C@H](OCc3ccccc3F)C[C@H]2C1 | 1.37 |
| COc1ncc(-c2cc(NC3CCCC3)nc3[nH]ccc23)c(OC)n1 | 21.3 |
| Cc1csc(CNc2cccc(OCCN3CCCC3)c2)n1 | 23.2 |
| COCCN1CCO[C@@H]2CN(Cc3sccc3C)C[C@@H]2C1 | 0.84 |
| COc1cccc(CNCc2ccnc(N3CCOCC3)c2)c1OC | 7.14 |
| O=C(Cn1c(-c2ccco2)cc2cccnc21)N1CCCC1 | 76.5 |
| Cc1ccc(CN2C[C@H]3C[C@H](C(=O)Nc4cccnc4)[C@@H](C2)O3)cc1 | 22 |
| Cc1cccc(Cl)c1NC(=O)Cn1cc(C(=O)O)ccc1=O | 18.3 |
| Cc1nccn1-c1nccnc1C1CCCN(C2CCCC2)C1 (centres undefined) | -4.2 |
| CCc1cc(N2CCS(=O)(=O)CC2)n2nc(C)c(C)c2n1 | 13.3 |
| CCS(=O)(=O)N1Cc2c(Cn3ccnc3)nn(C)c2C1 | 11.1 |
| CS(=O)(=O)N1CCCC(Cc2ccnc3ccncc23)CC1 (centres undefined) | 80.2 |
| Clc1ccc(C2(CNC3=NCCN3)CCCC2)cc1 | 35.7 |
| Cc1nnc(NCCC(=O)NCc2ccccc2)c(C#N)c1C | 31.5 |
| O=C(C1CCOC1)N1CCC(OCc2ccccc2)CC1 (centres undefined) | 16.8 |
| O=C(Nc1cccn(Cc2ccc(F)cc2)c1=O)c1cnc[nH]1 | 27.4 |
| O=C(NC[C@H]1OC[C@@H]2CCN(c3ccccn3)C[C@@H]21)c1ccco1 | -7.89 |
| CCNC(=O)N1CCc2ccc(NC(=O)NCc3ccsc3)cc21 | 31.7 |

| Compound | Percent Effect [%] |
| --- | --- |
| c1cncc(-c2ccc3c(c2)CCC32CCN(Cc3nccs3)CC2)c1 | 48 |
| CCOc1nnc(CNC2CCCN(c3ccc(C)nn3)C2)s1 (centres undefined) | 54.8 |
| CC(C)(C)c1nc2cc(NC(=O)Cn3ccc(=O)[nH]c3=O)ccc2o1 | 14 |
| CSc1nsc(SCC(=O)c2cc3c(cc2Cl)NC(=O)C3)n1 | 13.2 |
| NCC1Cc2cc(Oc3cc(F)c(CN4CCCC4)c(F)c3)ccc2O1 (centres undefined) | 57.5 |
| CNc1cc2c(nn1)CCN(C(=O)c1cc(F)cc(F)c1)C2 | 21.3 |
| CN(C)C(=O)N1C[C@@H]2CCCO[C@@H]2[C@H](N(C)Cc2ccco2)C1 | 11.4 |
| O=C(NCc1cccnc1)[C@H]1C[C@@H]2CCN(c3ccncn3)C[C@H]2O1 | 15.3 |
| O=C([C@H]1CCS(=O)(=O)[C@@H]2CN(CCc3ccccc3)C[C@H]12)N1CCCC1 | 17.6 |
| O=C(c1cocn1)N1CC[C@H]2OCC[C@@]2(COc2ncccc2F)C1 | 22.4 |
| O=S(=O)(c1cccs1)N1CC[C@H]2[C@H]1CCN2CC1CC1 | 3.88 |
| Cn1cc(NC(=O)c2cccc(C(F)(F)F)c2)c(=O)n(C)c1=O | 22.9 |
| CN(C(=O)c1cccnc1)C1CCCN(CCc2ccccc2)C1 (centres undefined) | -1.64 |
| Cc1ccc(-c2noc(CN3CCc4nn(C)c(=O)cc4C3)n2)cc1 | 70.7 |
| COc1ccc(-n2cc(CCO)cn2)cc1C(N)=O | 34.2 |
| COc1cc(C(=O)N2CCO[C@H]3[C@H](OCC4CC4)CC[C@@H]32)ccc1F | 12.1 |
| CCn1nc2c(cc1=O)CN(CCCN1CCCC1=O)CC2 | 30.7 |
| CC(=O)Nc1ccc2nc(-c3nccn3CCCN(C)C)ccc2c1 | 12.8 |
| Cc1noc(C)c1CC(=O)N1CCC(Nc2cccnn2)CC1 | 12.5 |
| c1csc(C2(NCc3csc(C4CC4)n3)CCCC2)n1 | 51.6 |
| Cc1cn2nc(N(C)C3CCCN(c4cccnn4)C3)sc2n1 (centres undefined) | 65.5 |
| Cn1cnc2c1CCN(Cc1csc(-c3ccccc3)n1)C2 | 15.7 |
| COCCC(=O)N1C[C@H]2CCC[C@@]2(COC)C1 | 5.77 |

| Compound | Percent Effect [%] |
| --- | --- |
| Cc1cs/c(=N/C(=O)c2csc(NCC(C)C)n2)[nH]1 | 75.3 |
| CN(Cc1ccco1)[C@@H]1CN(Cc2nccn2C)[C@@H]2CCCO[C@H]12 | 27 |
| COc1cc(N2C[C@H](C(=O)NC3CC3)[C@@H]3CCO[C@@H]3C2)ncn1 | 3.23 |
| Cc1nc(CN2CCO[C@H]3[C@H](OCC(=O)N(C)C)CC[C@@H]32)cs1 | -9.73 |
| CS(=O)(=O)CCC(=O)N1C[C@@H]2CC[C@H](C1)N(Cc1ccccn1)C2=O | 18 |
| Cn1cc(N2C(=O)C[C@@H]3[C@@H]2CCN3C(=O)c2ccco2)cn1 | 16 |
| Cc1cc(CN2CCc3nn(C)c(=O)cc3C2)no1 | 45.5 |
| Cc1nonc1CN(C)c1nc(-c2cccnc2)nc2c1CCNC2 | 67.5 |
| O=C(Nc1cnccn1)[C@H]1COC[C@H]2CN(c3ncc(F)cn3)C[C@H]21 | 18.8 |
| Cc1nnc(NCc2cccnc2N(C)C)c(C#N)c1C | 15.4 |
| O=C(NCc1cccnc1N1CCc2ccccc2C1)c1cc(=O)[nH][nH]1 | 50 |
| COCCN1C(=O)[C@H]2CC[C@@H]1CN(S(=O)(=O)c1cccc(Cl)c1)C2 | 0 |
| Cc1cccc(COC[C@@H]2CC[C@H]3[C@H](CCN3Cc3ccco3)O2)n1 | 13.3 |
| Cc1nc(CN2C(=O)CC[C@@H]3[C@H]2CCN3C2CCOCC2)cs1 | 9.57 |
| COCC(=O)N1CCC(C)(c2cc(O)[nH]n2)CC1 | 17.1 |
| CC1CCN(Cc2ccccc2CNC(=O)C2CNC(=O)N2)CC1 (centres undefined) | 5.18 |
| CCc1cccc(OCCCN(C)C(=O)CN2CCNC2=O)c1 | 8.85 |
| Cn1cc(NC(=O)N2CCN(Cc3cscn3)CC2)ccc1=O | 74.8 |
| Cc1nnc(SC2CCN(c3sccc3C#N)C2=O)[nH]1 (centres undefined) | 12.2 |
| CCn1nc2c(cc1=O)CN(CC(=O)Nc1cc(C)no1)CC2 | 15.2 |
| O=C(NCCNc1cncc(Br)c1)c1ccc(O)cc1 | 42.5 |
| COc1cc(N2C[C@H]3CCC[C@@H](CN4CCOCC4)[C@H]3C2)ncn1 | 17.4 |
| N#Cc1ccc(OC[C@]23COC[C@H]2CN(c2ncccn2)C3)nc1 | 5.56 |
